Assay outcomes deposited in PubChem BioAssay by National Center for Advancing Translational Sciences (NCATS).
VACV Venus inh – qHTS for Stage-Specific Inhibitors of Vaccinia Orthopoxvirus: Venus Reporter Primary qHTS; actives 0.46% (n = 330,000); Potency, µM (top dose mostly 36.5 µM), without a hit: at the top dose activity change, negative = inhibition, actives largely listed as inhibitors; Vaccinia virus Venus reporter expression, fluorescence; AID 720580, 2013; calls by dose curve; tested in A549 cells; note: potency is the fitted concentration of half-maximal effect; nearly all actives have a fitted effect of over 30% in size
VACV mCherry inh – qHTS for Stage-Specific Inhibitors of Vaccinia Orthopoxvirus: mCherry Reporter Primary qHTS | Vaccinia virus mCherry reporter infection, fluorescence | Potency, µM (doses to about 36.5 µM), inactives show at the top dose activity change, negative = inhibition, hits mostly inhibitors | actives 0.63% (n = 310,000); calls by dose curve; tested in A549 cells; note: potency is the fitted concentration of half-maximal effect; nearly all actives have a fitted effect of over 35% in size
HCV inhibitor – qHTS Assay for Inhibitors of Hepatitis C Virus (HCV) | AID 651820, 2012 | Potency, µM (highest dose often 41.8 µM), for the others: top-dose activity change, negative = inhibition, actives largely listed as inhibitors | Huh7.5.1 HCVcc-Cre infection, luciferase reporter, 44 h | actives 3.4% (n = 340,000); active = well fitted inhibition curve with a large enough effect; inconclusive = small, poorly fitted or top-dose-only effect, or another doubt; inactive = no such curve, though single readings can be large or run the other way; note: potency is the fitted concentration of half-maximal effect
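Infectious HCVcc-Cre (~0.5 moi) was added to cells just after compound, with cells seeded 4 h earlier at 1,000 per well. Luciferase activity after 44 h culture reported infection; substrate was incubated 15 min at room temperature before reading.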
HCMV inh – qHTS Assay for inhibitors of the human cytomegalovirus (HCMV). actives 4.5% (n = 410,000). HFF cells, HCMV-luciferase reporter, 72 h; active compounds read low. activity change, negative = inhibition, % at 57.5 µM. AID 1259415, 2018; in the data active = activity change below about -60%; inconclusive = no clear call, values can overlap the other calls; inactive = above about -39%
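Two-dose cell screen: HFF monolayers treated with compounds and infected with luciferase-expressing HCMV at 1 PFU/cell, 72 h at 37C, then lysed for luciferase measurement.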
FMDV antiviral – High Throughput Screening for Foot and Mouth Disease Virus Antivirals; actives 1.2% (n = 410,000); AID 1159524, 2015; Potency, µM (doses to about 57.9 µM), for inactives: at the top dose activity change, negative = inhibition, hits mostly inhibitors; FMDV antiviral cell-based qHTS; calls by dose curve; tested in HEK293T cells; note: read-out not given here; potency is the fitted concentration of half-maximal effect; nearly all actives have a fitted effect of over 45% in size
Starred values were filed as active, the others as inactive; i = inactive; ? = inconclusive; / = no result given; ! = a repeat was not active; [ ] = another dose, or the depositor's remark. This is a sample that favours compounds with a hit; in the whole collection about 7.3% have one here. % is set by controls: 0 for no effect and ±100 for the full control effect.

SMILES	VACV Venus inh	VACV mCherry inh	HCV inhibitor	HCMV inh	FMDV antiviral
C[N+]1(C)CC(O)[C@H](C(=O)[O-])C1 (some centres not stated)	-1%	-16%	/	/	-4%
CCc1ccc(-c2nc(CSCC(=O)N3CCN(c4ccc(F)cc4)CC3)c(C)o2)cc1	?	?	/	-80*	?
Cc1cccc(C(=O)N[C@H]2CC[C@@H](n3cc(C(=O)N4CCCC4)nn3)CC2)c1	3%	-9%	/	/	-8%
CC(C)C[C@H]1COc2cc(Br)ccc2S(=O)(=O)N1Cc1cccc(Cl)c1	/	/	/	34	/
COc1cccc(NC(=O)N2CCN(c3nc(-c4cccc(OC)c4)cs3)CC2)c1	/	/	11µM*	-71*	32µM*
CC(=O)Nc1ccc(NC(=O)c2cc(=O)c3ccccc3o2)cc1	0%	-8%	-18%	-85*!	-1%
CCOc1ccc(S(=O)(=O)Nc2cc(OC)ccc2OC)cc1	?	-22%	-33%	-64*	-13%
COc1cc(C(=O)NC(c2ccccc2)c2ccccc2)cc(Cl)c1OC	-5%	-14%	5%	21	-30%
C#CCOCCOCCOCCNc1nc(N2CCN(C(=O)CCCCCCCCCCNC(=O)[C@H]([C@@H](C)CC)n3cc(CCCCCN)nn3)CC2)nc(N2CCN(C(=O)CCCCCCCCCCNC(=O)[C@@H]([C@H](C)CC)n3cc(CCCCCN)nn3)CC2)n1	/	/	-10%	/	/
Cc1ccc(NC(=O)NC(=S)NC(=O)c2ccccc2)cc1	7.1µM*	?	6%	65	11%
Cc1nn(CC(=O)N2c3ccccc3NC(=O)C2(C)C)c(C)c1[N+](=O)[O-]	-18%	-6%	9%	-82*	-29%
Cc1ccccc1-c1noc(-c2ccc(Cl)cc2)n1	-26%	-23%	7%	119	44%
CN(C)CC(CCC(CN(C)C)C(=O)c1ccccc1)C(=O)c1ccccc1 (configuration not stated)	11µM*	?	?	/	28µM*
Cc1ccc(C)[n+](CC(=O)N2CCCCC2)c1	-7%	i	10%	22	-9%
N#CC(=C1C=C(Br)C(=NO)C=C1Cl)c1ccc(Cl)cc1	-17%	-15%	/	2	?
Cc1ccc(NC(C(=O)c2ccccc2)c2ccccc2)cc1 (configuration not stated)	-7%	?	-1%	-100*	-2%
CCOC(=O)C1=CCN(S(=O)(=O)c2ccc(C)cc2)C1c1ccc(C)cc1 (configuration not stated)	-7%	i	/	-26	?
COc1ccc(NC(=O)N2CC3(CCN(C(=O)c4ccncc4)CC3)C2)cc1	/	/	/	/	-4%
COc1ccc(S(=O)(=O)NC(=O)C2(C)CCN2C(=O)C2(c3ccccc3)CCCC2)cc1 (configuration not stated)	8%	5%	/	16	12%
CCOC(=O)CSc1nc2c(c(=O)[nH]c(=O)n2C)n1Cc1ccccc1	/	/	2.8µM*	65	-18%
C=CCOC(=O)/C(=C\c1cccc2ccccc12)NC(=O)c1ccccc1	-29%	i[1.46 µM]	7.9µM*	-18	25%
Cc1ccc(C)c(Cn2nnc(C(=O)NCc3ccc(Cl)cc3Cl)c2N)c1	-6%	i	/	-16	?
C/C=N\NC(=O)COc1cc(C)ccc1C	-23%	-14%	15%	-60*	-6%
COc1ccccc1Nc1nc(-c2c(C)nc3ncccn23)cs1	-29%	?	11µM*	68	14µM*
COc1ccncc1-c1csc(C(O)c2ccccc2)n1 (configuration not stated)	-18%	-27%	/	-69*	-16%
SMILES	VACV Venus inh	VACV mCherry inh	HCV inhibitor	HCMV inh	FMDV antiviral
O=C1NC2C(O)C(O)C(O)C(O)C2c2cc3c(c(O)c21)OCO3 (configuration not stated)	0.28µM*	2.2µM*	?	-98*	?
CN(C(=O)c1cccc(NC(=O)c2cccs2)c1)c1ccccc1	-19%	-4%	4%	?	-28%
Cc1onc(NC(=O)CSCC(=O)O)c1Br	2%	-3%	5%	-73*	1%
CC(=O)NC(c1cc(Cl)c2cccnc2c1O)C(C)C (configuration not stated)	/	/	/	-98*	-18%
CCN(CC)C(=O)[C@H]1C[C@H](CC(=O)NCCCN(C)C)C(=O)N2CCc3c([nH]c4ccc(Cl)cc34)[C@]12C	?	i	?	-26	-5%
Cc1nn(-c2ccccc2)c(C)c1/C=N/n1c(-c2ccc(Cl)cc2)n[nH]c1=S	3%	-13%	-22%	?	?
